Measurements: ChEMBL document CHEMBL4513216, “Probing the Open Global Health Chemical Diversity Library for Multistage-Active Starting Points for Next-Generation Antimalarials” (ACS Infect Dis, 2020)
Out of some 68,000 compounds screened, about 2,700 (4%) showed an effect of 50% or more. This excerpt belongs to a sample that is enriched for strong results.

System: Plasmodium berghei
Assay: Screen against P. berghei liver stage (PbLuc), transformed with Luciferase, at 2uM
Format: functional, HepG2
Details: tested at 2 uM

Row | Compound | INHIBITION [%]
1 | CCc1c(C)[nH]c(C(C)(C)N)nc1=O | -33.81
2 | CN(C)S(=O)(=O)N1CCC(c2ccncn2)CC1 | -5.42
3 | O=C1Nc2ccccc2CNC12CCN(CC1CCNC1)CC2 (stereo not given) | 21.69
4 | CC(C)(C)CCN1CCN(Cn2nccc2-c2cccnc2)CC1 | -15.83
5 | Cc1cnn(CC(C)NCC(=O)NCCc2cccs2)c1 (stereo not given) | -28.18
6 | CC1CCN(CCCNC(=O)C2CCCCC2)CC1 | 1.41
7 | CC(C)[C@@H]1CN(C(=O)NCc2ccco2)C[C@H]1N(C)C | 52.08
8 | N#Cc1c(F)cccc1Nc1cnn(CC(N)=O)c1 | -58.5
9 | COc1ncccc1NC(=O)N1CCC(c2ccc(O)cc2)CC1 | -14.28
10 | CC(C)=CCN1CCN(C(=O)CSc2ccccn2)[C@H]2CS(=O)(=O)C[C@H]21 | 64.9
11 | COC[C@H](C)Nc1cc(C)c2ccc(SC)cc2n1 | 45.56
12 | Cc1cc(S(=O)(=O)N2CC[C@@H](O)C2)c(Cl)cc1F | -54.78
13 | CCN(CC)C1COc2c(cc(Br)c(C)c2Br)C1=O (stereo not given) | 58.18
14 | O=C(Cc1ccccc1)N1CCC(c2nnc(-c3ccccn3)o2)CC1 | 11.53
15 | CCCN1CCN(c2nc(N)nc3c2nc(C)n3C)CC1 | 9.85
16 | CN(C)CCOc1ccc(N(C)S(=O)(=O)c2cnn(C)c2)cc1 | 57.68
17 | CCCc1cc(NCCCC2CCOC2)n2nccc2n1 (stereo not given) | 26.35
18 | O=C(Cc1ccsc1)NC1CCc2c(ccc(=O)n2CC2CC2)C1 (stereo not given) | 6.85
19 | COc1cccn(Cc2nnc(-c3cccc(F)c3)o2)c1=O | 25.02
20 | Cc1nc[nH]c1CNCc1cccnc1N(C)C1CCCCC1 | -15.91
21 | CC(=O)N1CCN(C(=O)c2[nH]nnc2Nc2ccccc2F)CC1 | -66.39
22 | FC(F)(F)c1[nH]nc2c1CN(Cc1ccccc1)CC2 | 57.77
23 | CCc1csc(C2CCCN(C(=O)c3ccc(=O)n(C)n3)C2)n1 (stereo not given) | 26.51
24 | COC(=O)c1cccn1C1CCN(CCN2C(=O)CCC2=O)CC1 | 31.46

Row | Compound | INHIBITION [%]
25 | CCC(=O)N1CCN(Cc2cnc(C)nc2)[C@H]2CS(=O)(=O)C[C@H]21 | -36.29
26 | COc1ccccc1CNC(Cc1cccs1)c1nc(C)c(C)s1 (stereo not given) | 46.15
27 | O=C([C@H]1C[C@H]2OCC[C@H]2N(Cc2ccoc2)C1)N1CCCCO1 | 21.77
28 | Cc1cccc(C(=O)NCCCN2CCc3ccccc3C2)c1C | 28.88
29 | O=S(=O)(c1cccc(F)c1)N1C[C@H]2CC[C@@H](C1)N(Cc1ccccc1)C2 | -13.58
30 | COc1ccc2c(c1)C1(CCNCC1)CC2NC1CC1 (stereo not given) | 0
31 | O=C(C1CCCC1)N1CCC2(CC1)COCCN2CC1CC1 | -11.91
32 | CC(=O)N1CCCN(C(=O)NCCNc2cnccn2)CC1 | 64.71
33 | CCOC(=O)CC(c1ccc(OC)cc1)c1c(O)n[nH]c1C (stereo not given) | -43.9
34 | Cc1ccc(C(O)CNC(=O)NCc2c(C)cc(C)[nH]c2=O)cc1 (stereo not given) | -11.2
35 | COCC(=O)N1CC[C@H]2C[C@H](c3nc(C)no3)O[C@@H]2C1 | -1.81
36 | CCOCc1nc2c(c(N3CCCn4nc(C)cc4C3)n1)CCNCC2 | -31.55
37 | O=C(c1cccc(-c2ccc(F)cc2)c1)N1CCCC(O)(CO)CC1 (stereo not given) | 35.7
38 | Cc1ccc2c(n1)N(Cc1cccnc1)CCN(C1CCOCC1)C2 | -91.9
39 | CN(C)S(=O)(=O)N1CCC(Oc2cccnn2)CC1 | 20.38
40 | CS(=O)(=O)Cc1ccc(CNC(=O)c2cccnc2O)cc1 | -4.5
41 | COc1ccc(C(C)NC(=O)Nc2nnc(C)s2)c(OC)c1 (stereo not given) | 58.69
42 | CCn1nccc1CNC(=O)CCC1CCCC1 | 59.21
43 | O=C(O)c1ncccc1OCC(F)(F)F | 55.73
44 | CS(=O)(=O)NCCNC(=O)c1cnc(-c2ccccc2)nc1 | 73.01
45 | Cc1nn(C)c(C)c1C1CCCN1Cc1nc2ccccc2n1C (stereo not given) | 53.11
46 | O=C1CCCN1CCCNCc1cc(O)c2cccc(Cl)c2n1 | -15.85
47 | CCC(C(=O)NC(C)(C)C)n1cccc(OC)c1=O (stereo not given) | 56.16
48 | CCc1[nH]ncc1C(=O)N1CCCC(n2nc(C)nc2C)C1 (stereo not given) | 54.85

Row | Compound | INHIBITION [%]
49 | Cn1ccnc1C1c2nc[nH]c2CCN1Cc1cccnc1 (stereo not given) | -7.68
50 | CCc1ccsc1C(=O)N1CCN(CC(C)O)CC1 (stereo not given) | -10.66
51 | COc1ccc(CN(C)C(=O)CN2CC(n3cc(C)cn3)C2)cc1F | -6.33
52 | Cc1ccc2nc(CN(C)Cc3n[nH]c4c3CCCCC4)[nH]c2c1C | -17.01
53 | O=C(C1COc2ccccc2C1)N(CCO)Cc1ccccc1 (stereo not given) | -49.31
54 | CCC1CN(C(=O)c2cccc(O)c2)CCC(=O)N1Cc1ccccc1 (stereo not given) | -0.23
55 | COc1ccc(OCCN(C)CCCn2cnc3c(N)ncnc32)cc1 | 36.29
56 | CCCC1COCCN1Cc1ccc(C(=O)O)cc1 (stereo not given) | 55.7
57 | CC(C)c1nc(CN2CCc3onc(-c4cccc(F)c4)c3C2)no1 | -18.57
58 | O=C(c1ccccc1)N1CCN(CC2CCOc3ccccc3C2)CC1 (stereo not given) | 1.88
59 | NC(CC1CCCC1)c1ccccc1 (stereo not given) | 10.24
60 | CC(C)N(C)Cc1nnc2n1CCCN(c1cnccn1)C2 | 20.01
61 | CC(C)C(=O)N1CCC12CCCN(C(=O)c1ccccc1)C2 (stereo not given) | -1.55
62 | CN(C(=O)CC1=CCCCC1)C1CCCN(CCc2ccccc2)C1 (stereo not given) | 73.01
63 | Cc1cccc(CN2CCc3[nH]nc(C(=O)N4CCNC(=O)C4)c3C2)n1 | 25.04
64 | CN1CCCC(c2cccc(-c3cccc(F)c3)n2)C1 (stereo not given) | 13.88
65 | Cc1nnc(SCC(=O)c2cc3c(cc2Cl)NC(=O)C3)s1 | -21.29
66 | COCC(NC(=O)c1cc(NC(C)=O)ccc1Cl)c1ccnn1C (stereo not given) | 21.97
67 | CCCC(=O)N(CCCN1CCOCC1)c1nc2c(C)c(C)ccc2s1 | -3.67
68 | CN(C)Cc1ccccc1CN(C)C(=O)c1ccoc1 | 16.49
69 | Cc1cnn(CCNCc2c(C(C)C)nn(C)c2Cl)c1 | 31.81
70 | CCN1C(=O)C(C#N)=C(C)/C(=C/C2=Cc3ccccc3OC2)C1=O | 45.67
